Reference: PMC12864922, “TDP-43 directly inhibits mRNA accumulation in neurites through modulation of mRNA stability”
Over roughly 9,900 sequences, “r (bound/input frequency ratio)” has its median near 0.7; the highest 2% begin near 6.5. The sample holds the highest values, similar sequences and a random draw of the others, so the mix is not that of the screen.

B1: ENSMUSG00000031028.589|Tub (ssRNA)
RNA: GGGAGUUCUACAGUCCGACGAUCGCUUCGAUAUCCGCAUGCUAUUUCUUUCAGUUUAUGGCCACCUGCCCAAAUUGACUUCCAGCUUACAAUCUUCUGUCAUUUCAAGAUCGUAAGAAGUACUGGGAUGGGUUUGAGUUUUCAGCACAGAGGCGAGUUGAUCUAGGAGCAUACAACUGUACUGAGCAGCUAGAGCAUUUGAGCAACCCAUGUAAUCUUUGUGUUUCCCUCCCUGUAAGAAGGCCUGUCAGAGCUUGCUGUAGGAGUUAGGGUAAAUGAAAGUUAGUCCUGGCUCUCAUCACCACUCUUGCGGUCGCACUAGUGUGGAAUUCUCGGGUGUCAAGG
B2: ENSMUSG00000004113.44|Cacna1b (ssRNA)
RNA: GGGAGUUCUACAGUCCGACGAUCGCUUCGAUAUCCGCAUGCUAUCCGCCGUGUACCCAAUGGCUAUCACUGCACUUUGGGACUCAGCACUGGCGUCCGGGCGCGGCACAGCUACCACCACCCCGAUCAGGACCACUGGUGCUAGCUGCACCACGACCACCCAUGUACCAGCUCCAUGGGUGAGGGUUCCAGUUGAUGAGUUUUAUCAUCCGCUCUGGGCUGUGGGGUCACAGCCCUGGGAGGAGGGCCCUCACAUCUCGGCCUCUGUGGUGGAGGCUCCUGCUUCCCUCCCUCCCUCCCUUUUCUCUUGCGGUCGCACUAGUGUGGAAUUCUCGGGUGUCAAGG
B3: ENSMUSG00000031028.188|Tub (ssRNA)
RNA: GGGAGUUCUACAGUCCGACGAUCGCUUCGAUAUCCGCAUGCUAUUAAUGGCAGAGUUGAGAACCUCAAAUUCUUUUGUUCCUACUGUUGCCCAGAAACUAGACUCUCUGACCUGCUAGGGUCUAUUCUGCAUGUCCUUUCUCUUCCCAGUUCCAGAGAUGAAACCCCUCCGAGUUAAUGUAUAAGGUUGGAAACCUUUCAGUAGGGAAUCAGGCAGUUCCCUGUUGAAAGUUGUCUGAGUUUUUGCACACCAUUCUGAUCUGAUGUGGCCUGUGCCUGGCUCCUCUAUGAGGACUUCGAGCUGCUCUUGCGGUCGCACUAGUGUGGAAUUCUCGGGUGUCAAGG
B4: ENSMUSG00000029028.242|Lrrc47 (ssRNA)
RNA: GGGAGUUCUACAGUCCGACGAUCGCUUCGAUAUCCGCAUGCUAGUCAGAACUAGUGAAGCUCCAGGCUCCUCGUGGCAGACCCUGGACAACGCUGGUAGCUGUUCUCCAUGAGACACGGCUGCUCACAGGUCCCUUUGAGUGGCUGUGGCAAGUACUCACCUACUAAGUGUUUAGGGUGGAGCUAUCCUGUGCUCACCCUGUCUCCCCCCAGUUCCUGCUGUUCCCUCCAGCCCAGCCCAGCCCAGGUGUGAGAUUCAUUGAGAUUUUUGAAACUGUUUUUACAGAUUCAAGCAGAACGCCUCCUCUUGCGGUCGCACUAGUGUGGAAUUCUCGGGUGUCAAGG
B5: ENSMUSG00000058297.76|Spock2 (ssRNA)
RNA: GGGAGUUCUACAGUCCGACGAUCGCUUCGAUAUCCGCAUGCUACUGAUCCUGCCCCUCAGCCCAACACCUGGAAUCCCUGCCCUGCCUAAUCAGCCCUACCCCAUCCUGCCUUUCUUCCUUCCUCUUCUGAGGCCAGGGAGAGGGAGGGAGGGCAGGCAGCUGAAAGCUGAGCGUCCUCCCCAAAUUGGGCUGAUUUGAUAUGAAAGCCCCACCACGGUCUUGUGGUGAUGAGGCAGGACCUGUACACACAGCAAGGCUUACUAUCCGUCUCCUGACAUCCGAAGAGCUCGUCGCAGGUGUGUCUCUUGCGGUCGCACUAGUGUGGAAUUCUCGGGUGUCAAGG
B6: ENSMUSG00000061578.198|Ksr2 (ssRNA)
RNA: GGGAGUUCUACAGUCCGACGAUCGCUUCGAUAUCCGCAUGCUAGGCACAGAGUGAAUGGGAAGGAGAGCCCUGAGGUCACUGGUCCACAUGCCCAAAGCCAUGCCCCCCAGUGAUCAGACCUGACACAAGAGGCAAAGCUGUCCCUAAGCAGAGAAUUAGCAGGGUUAGCCAGACAGCAAAAUCCAUGUAAACAUACAAAACCACCCCCCCUUUUUGAGUGGCCCUAUUGGAUGUACACACUAGGACCAAGCACGGGUCCAAAGCAGGAAGACUGAUUGACAGUAGUCACACUUCUAGAGAGACUCUUGCGGUCGCACUAGUGUGGAAUUCUCGGGUGUCAAGG
B7: ENSMUSG00000022095.7|Fam160b2|99:103 (ssRNA)
RNA: GGGAGUUCUACAGUCCGACGAUCGCUUCGAUAUCCGCAUGCUAGUCAAGUUUCCCCCACACGGUCCUUACCUGAACUUCUCUCCACCUCCAGAAGGGCAAGUCUGAGCCAGGAGCAUGACGGGUGGGGGAAGAUUCCUGCCACACAACUUCUGCCCACGGGCAGUCUCCUGCCUGGCCAUGCUGCCACUCUGUCCUCCAUGCCGGGGACUUCAGCUGCAGGACACCUCACCUGUUGACCCCACGAGCUGAGGUUUCAAGGAGGUGCUGGCUCCUAAGGCAGUGGUAUUCUUGGAGCCUUUUAGCUCUUGCGGUCGCACUAGUGUGGAAUUCUCGGGUGUCAAGG
B8: ENSMUSG00000004113.284|Cacna1b (ssRNA)
RNA: GGGAGUUCUACAGUCCGACGAUCGCUUCGAUAUCCGCAUGCUAACCUCAUGGCUGCUUUGCAAAGGGAAAACCCAUGCUCAGGAAGGUGUUCAGUGUGCACAGAUAGCUGGGAGGCCACGAGAGAAAGGUUGCACACAGACAGGCAGGCACUCCUUGGUGUGGUCUCUCUGUUUUGAAACUUCUGAUGACUUCUUGGUGGCUUGUUGUCUUCUACCCCAUGUUUCUCACAGGAUCUGUGUGUGUGUGUGUGUGUGUGUGUGUGUGUGUGUGUGUGUGUGUUAGCAUGUGUGUAUUAGCGUGUGCUCUUGCGGUCGCACUAGUGUGGAAUUCUCGGGUGUCAAGG
B9: ENSMUSG00000004113.289|Cacna1b (ssRNA)
RNA: GGGAGUUCUACAGUCCGACGAUCGCUUCGAUAUCCGCAUGCUACAUGCUCAGGAAGGUGUUCAGUGUGCACAGAUAGCUGGGAGGCCACGAGAGAAAGGUUGCACACAGACAGGCAGGCACUCCUUGGUGUGGUCUCUCUGUUUUGAAACUUCUGAUGACUUCUUGGUGGCUUGUUGUCUUCUACCCCAUGUUUCUCACAGGAUCUGUGUGUGUGUGUGUGUGUGUGUGUGUGUGUGUGUGUGUGUGUGUUAGCAUGUGUGUAUUAGCGUGUGUGAGUGUGUGAGCAUGCACGAGUCAUAGGACUCUUGCGGUCGCACUAGUGUGGAAUUCUCGGGUGUCAAGG
B10: ENSMUSG00000004113.287|Cacna1b (ssRNA)
RNA: GGGAGUUCUACAGUCCGACGAUCGCUUCGAUAUCCGCAUGCUAAAAGGGAAAACCCAUGCUCAGGAAGGUGUUCAGUGUGCACAGAUAGCUGGGAGGCCACGAGAGAAAGGUUGCACACAGACAGGCAGGCACUCCUUGGUGUGGUCUCUCUGUUUUGAAACUUCUGAUGACUUCUUGGUGGCUUGUUGUCUUCUACCCCAUGUUUCUCACAGGAUCUGUGUGUGUGUGUGUGUGUGUGUGUGUGUGUGUGUGUGUGUGUGUUAGCAUGUGUGUAUUAGCGUGUGUGAGUGUGUGAGCAUGCACUCUUGCGGUCGCACUAGUGUGGAAUUCUCGGGUGUCAAGG
B11: ENSMUSG00000004113.285|Cacna1b (ssRNA)
RNA: GGGAGUUCUACAGUCCGACGAUCGCUUCGAUAUCCGCAUGCUAUGGCUGCUUUGCAAAGGGAAAACCCAUGCUCAGGAAGGUGUUCAGUGUGCACAGAUAGCUGGGAGGCCACGAGAGAAAGGUUGCACACAGACAGGCAGGCACUCCUUGGUGUGGUCUCUCUGUUUUGAAACUUCUGAUGACUUCUUGGUGGCUUGUUGUCUUCUACCCCAUGUUUCUCACAGGAUCUGUGUGUGUGUGUGUGUGUGUGUGUGUGUGUGUGUGUGUGUGUGUUAGCAUGUGUGUAUUAGCGUGUGUGAGUGCUCUUGCGGUCGCACUAGUGUGGAAUUCUCGGGUGUCAAGG
B12: ENSMUSG00000004113.286|Cacna1b (ssRNA)
RNA: GGGAGUUCUACAGUCCGACGAUCGCUUCGAUAUCCGCAUGCUACUUUGCAAAGGGAAAACCCAUGCUCAGGAAGGUGUUCAGUGUGCACAGAUAGCUGGGAGGCCACGAGAGAAAGGUUGCACACAGACAGGCAGGCACUCCUUGGUGUGGUCUCUCUGUUUUGAAACUUCUGAUGACUUCUUGGUGGCUUGUUGUCUUCUACCCCAUGUUUCUCACAGGAUCUGUGUGUGUGUGUGUGUGUGUGUGUGUGUGUGUGUGUGUGUGUGUUAGCAUGUGUGUAUUAGCGUGUGUGAGUGUGUGAGCUCUUGCGGUCGCACUAGUGUGGAAUUCUCGGGUGUCAAGG
B13: ENSMUSG00000004113.288|Cacna1b (ssRNA)
RNA: GGGAGUUCUACAGUCCGACGAUCGCUUCGAUAUCCGCAUGCUAAAAACCCAUGCUCAGGAAGGUGUUCAGUGUGCACAGAUAGCUGGGAGGCCACGAGAGAAAGGUUGCACACAGACAGGCAGGCACUCCUUGGUGUGGUCUCUCUGUUUUGAAACUUCUGAUGACUUCUUGGUGGCUUGUUGUCUUCUACCCCAUGUUUCUCACAGGAUCUGUGUGUGUGUGUGUGUGUGUGUGUGUGUGUGUGUGUGUGUGUGUUAGCAUGUGUGUAUUAGCGUGUGUGAGUGUGUGAGCAUGCACGAGUCCUCUUGCGGUCGCACUAGUGUGGAAUUCUCGGGUGUCAAGG

target: TDP-43 (Homo sapiens, UniProt Q13148 1-414); test: RNA Bind-n-Seq with designed 260-mer pool; 25 mM Tris-HCl, 150 mM KCl, 3 mM MgCl2, BSA (printed 500 mg/mL), 20 units/mL SUPERase IN; pH not stated; 500 nM RNA pool, 1 h, 4 C; TDP-43 5, 50, 500 nM; high values mean tight binding; conditions: protein: recombinant; tags: SBP (GST cleaved off with PreScission; pGEX-GST-SBP)
Method in brief: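 Recombinant SBP-tagged TDP-43 at 5, 50 or 500 nM was captured on streptavidin beads, then incubated 1 h at 4 °C with 500 nM of an in vitro-transcribed 260-nt 3′ UTR oligo pool in 25 mM Tris-HCl, 150 mM KCl, 3 mM MgCl2, BSA and SUPERase IN. Bound RNA was washed, eluted with biotin, reverse transcribed, PCR-amplified and sequenced. Binding is R, each oligo's mapped-read-normalized abundance in the bound sample divided by its abundance in input. Duplicates used two independent protein batches.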

Chain of TDP-43 (Q13148 whole entry): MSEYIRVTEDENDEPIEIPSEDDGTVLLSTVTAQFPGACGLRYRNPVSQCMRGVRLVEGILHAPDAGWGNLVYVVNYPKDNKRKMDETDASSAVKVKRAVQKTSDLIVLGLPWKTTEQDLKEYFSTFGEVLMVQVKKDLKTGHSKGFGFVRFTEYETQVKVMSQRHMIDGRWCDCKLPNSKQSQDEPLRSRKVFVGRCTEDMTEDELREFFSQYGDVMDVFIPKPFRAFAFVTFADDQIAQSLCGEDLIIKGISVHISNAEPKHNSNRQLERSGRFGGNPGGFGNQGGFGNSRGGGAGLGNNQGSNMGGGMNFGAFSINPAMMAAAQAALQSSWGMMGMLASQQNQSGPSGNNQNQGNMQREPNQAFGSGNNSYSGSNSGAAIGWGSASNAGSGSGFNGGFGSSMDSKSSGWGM

Row | Binder | binding signal
1 | B1 | 0.299 R (bound/input frequency ratio)
2 | B2 | 0.443 R (bound/input frequency ratio)
3 | B3 | 1.12 R (bound/input frequency ratio)
4 | B4 | 0.479 R (bound/input frequency ratio)
5 | B5 | 0.827 R (bound/input frequency ratio)
6 | B6 | 1.41 R (bound/input frequency ratio)
7 | B7 | 0.238 R (bound/input frequency ratio)
8 | B8 | 6.3 R (bound/input frequency ratio)
9 | B9 | 5.06 R (bound/input frequency ratio)
10 | B10 | 5.32 R (bound/input frequency ratio)
11 | B11 | 7.91 R (bound/input frequency ratio)
12 | B12 | 6.11 R (bound/input frequency ratio)
13 | B13 | 7.06 R (bound/input frequency ratio)
